Experimental data reported in PubChem BioAssay (Tox21).
Several values for one entry are separate records, joined by “and”; a condition that tells them apart may be missing. Equal entries are not always repeated. Inconclusive results are not listed. Activity calls are given as the source filed them. Unless noted, calls come from the whole dose curve; as a rule, active = well fitted curve in the direction sought with a large enough effect in the repeat runs; inconclusive = weak or mixed curves; inactive = no such curve, though single readings can be large; an effect the other way counts as inactive or inconclusive.

Experiments:
[1] = qHTS assay to identify small molecule antagonists of the glucocorticoid receptor (GR) signaling pathway - cell viability counter screen (AID 720693); note: nearly all actives have a fitted effect of over 55% in size
[2] = qHTS assay for identifying genotoxic compounds that show differential cytotoxicity against isogenic chicken DT40 cell lines with known DNA damage response pathways - wild type cell line (AID 743012); note: nearly all actives have a fitted effect of over 60% in size; note: potency is the fitted concentration of half-maximal effect
Summary of the method: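 Luminescent ATP viability signal (CellTiter-Glo, 30 min RT) recorded after wild type DT40 cells were incubated with compounds for 40 h at 37 C/5% CO2.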

[3] = qHTS assay for identifying genotoxic compounds that show differential cytotoxicity against isogenic chicken DT40 cell lines with known DNA damage response pathways - Rev3 mutant cell line (AID 743014); note: nearly all actives have a fitted effect of over 55% in size; note: potency is the fitted concentration of half-maximal effect
[4] = qHTS assay for identifying genotoxic compounds that show differential cytotoxicity against isogenic chicken DT40 cell lines with known DNA damage response pathways - Rad54/Ku70 mutant cell line (AID 743015); note: nearly all actives have a fitted effect of over 60% in size; note: potency is the fitted concentration of half-maximal effect
[5] = qHTS assay to identify small molecule antagonists of the androgen receptor (AR) signaling pathway - cell viability counter screen (AID 743033; note: nearly all actives have a fitted effect of over 45% in size)
[6] = qHTS assay to identify small molecule antagonists of the thyroid receptor (TR) signaling pathway - cell viability counter screen (AID 743064); note: nearly all actives have a fitted effect of over 50% in size
Summary of the method: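 CellTiter-Fluor readout, 30 min at 37 °C/5% CO2, following 23.5 h incubation of GH3.TRE-Luc cells with test compound and 1 nM T3 (final).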

[7] = qHTS assay to identify small molecule antagonists of the thyroid receptor (TR) signaling pathway (AID 743065); note: nearly all actives have a fitted effect of over 55% in size
Summary of the method: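 Antagonism measured as loss of luciferase signal in GH3 cells stably carrying a TRE-luciferase reporter, co-treated with compound and T3 (1 nM final) for 23.5 h at 37 C. Viability was read in the same well by CellTiter-Fluor.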

[8] = system: thyroid hormone receptor (rat, GH3 cells); assay: qHTS assay to identify small molecule agonists of the thyroid receptor (TR) signaling pathway (AID 743066; calls by dose curve)
[9] = qHTS assay to identify small molecule antagonists of the estrogen receptor alpha (ER-alpha) signaling pathway - cell viability counter screen (AID 743074; calls by dose curve;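 note: HEK293 cells carrying ER-alpha-UAS-bla reporter stimulated with 17beta-estradiol; nearly all actives have a fitted effect of over 45% in size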)
[10] = qHTS assay to identify small molecule antagonists of the estrogen receptor alpha (ER-alpha) signaling pathway using the BG1 cell line - cell viability counter screen (AID 743081);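 note: compound given together with 17beta-estradiol as the ER stimulus; nearly all actives have a fitted effect of over 45% in size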
Aromatase (Homo sapiens) = Aromatase (Homo sapiens) (UniProt P11511); assay: qHTS assay to identify aromatase inhibitors (AID 743083); note: nearly all actives have a fitted effect of over 55% in size
Chain of Aromatase (Homo sapiens) (P11511 whole entry, looked up): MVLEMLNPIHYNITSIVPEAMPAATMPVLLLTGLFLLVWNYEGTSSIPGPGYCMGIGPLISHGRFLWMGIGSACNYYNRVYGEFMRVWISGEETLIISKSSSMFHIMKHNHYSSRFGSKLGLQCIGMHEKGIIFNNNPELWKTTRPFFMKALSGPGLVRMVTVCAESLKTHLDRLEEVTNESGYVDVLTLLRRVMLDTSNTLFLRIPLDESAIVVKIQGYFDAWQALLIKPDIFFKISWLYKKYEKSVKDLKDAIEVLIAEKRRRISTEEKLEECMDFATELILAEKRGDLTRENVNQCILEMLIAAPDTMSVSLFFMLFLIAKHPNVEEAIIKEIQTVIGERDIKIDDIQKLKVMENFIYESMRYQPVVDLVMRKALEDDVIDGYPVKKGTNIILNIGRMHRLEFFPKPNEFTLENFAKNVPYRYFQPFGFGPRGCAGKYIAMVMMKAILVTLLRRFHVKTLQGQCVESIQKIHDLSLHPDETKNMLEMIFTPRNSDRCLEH

[11] = qHTS assay to identify aromatase inhibitors - cell viability counter screen (AID 743084)
[12] = qHTS assay to identify small molecule antagonists of the androgen receptor (AR) signaling pathway using the MDA cell line - cell viability counter screen (AID 743041; note: nearly all actives have a fitted effect of over 45% in size)
Summary of the method: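 Viability read by CellTiter-Fluor fluorescence in the same wells as the antagonist screen, added after 15.5 h of a 16 h, 37C exposure. Human breast carcinoma MDA-kb2 AR-luc cells, compounds co-dosed with agonist R1881.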

[13] = target: Estrogen receptor (Homo sapiens) (UniProt P03372); assay: qHTS assay to identify small molecule agonists of the estrogen receptor alpha (ER-alpha) signaling pathway (AID 743075; calls by dose curve;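 note: HEK293 GripTite cells with ER-alpha and UAS-driven beta-lactamase reporter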)
Chain of Estrogen receptor (Homo sapiens) (P03372 whole entry, looked up): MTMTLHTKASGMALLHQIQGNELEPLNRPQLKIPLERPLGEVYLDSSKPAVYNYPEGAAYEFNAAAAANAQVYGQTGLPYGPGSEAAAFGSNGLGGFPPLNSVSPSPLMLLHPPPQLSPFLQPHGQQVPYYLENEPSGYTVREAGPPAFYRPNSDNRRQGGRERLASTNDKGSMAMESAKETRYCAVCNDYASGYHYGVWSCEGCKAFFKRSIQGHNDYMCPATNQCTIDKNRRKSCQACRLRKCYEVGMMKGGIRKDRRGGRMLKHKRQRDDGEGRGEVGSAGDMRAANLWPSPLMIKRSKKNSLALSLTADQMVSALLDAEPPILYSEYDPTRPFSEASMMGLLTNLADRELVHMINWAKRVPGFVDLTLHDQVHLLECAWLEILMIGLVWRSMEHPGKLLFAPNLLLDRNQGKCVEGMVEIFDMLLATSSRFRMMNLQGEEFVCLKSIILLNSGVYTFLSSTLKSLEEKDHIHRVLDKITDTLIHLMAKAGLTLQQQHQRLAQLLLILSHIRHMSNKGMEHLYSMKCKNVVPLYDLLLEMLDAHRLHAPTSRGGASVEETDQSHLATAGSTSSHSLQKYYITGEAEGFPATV

[14] = target: Estrogen receptor (Homo sapiens) (UniProt P03372); assay: qHTS assay to identify small molecule agonists of the estrogen receptor alpha (ER-alpha) signaling pathway using the BG1 cell line (AID 743079); settings: BG1Luc4E2 cells, ERE-luciferase agonist, 22 h; for activation: at 70.3 µM (top of the series); note: potency is the fitted concentration of half-maximal effect; for all read-outs here: nearly all actives have a fitted effect of over 20% in size
[15] = qHTS assay to identify small molecule antagonists of the estrogen receptor alpha (ER-alpha) signaling pathway using the BG1 cell line (AID 743080; calls by dose curve;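 note: BG1 cells stimulated with 17beta-estradiol alongside compound; nearly all actives have a fitted effect of over 25% in size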)
Summary of the method: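 After 5 days in phenol-red-free 10% charcoal-stripped FBS medium, BG1-Luc-4E2 cells were seeded, left 24 h at 37 C, co-treated with compounds and 17beta-estradiol for 21.5 h, then assayed for viability and luciferase.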

[16] = target: Estrogen receptor (Homo sapiens) (UniProt P03372); assay: qHTS assay to identify small molecule antagonists of the estrogen receptor alpha (ER-alpha) signaling pathway (AID 743069; active = well fitted curve in the direction sought with a large enough effect in the signal ratio in the repeat runs, not every such curve was filed as active; the % refers to the signal ratio)
Summary of the method: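 Antagonist mode: compounds in DMSO were co-added with 17beta-estradiol to ER-alpha-bla HEK293 cells (2% charcoal-stripped serum) and left 18 h at 37C. Reporter inhibition was measured as FRET fluorescence after 2 h LiveBLAzer substrate at room temperature.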
% is set by controls: 0 for no effect and ±100 for the full control effect.

CC(C)NCC(O)c1ccc([N+](=O)[O-])cc1 (stereo not given)
inactive: Potency [1] | Potency [2] | Potency [3] | Potency [4] | Potency [5] | Potency [6] | Potency [7] | Potency [8] | Potency [9] | Potency [10] | Potency (Aromatase (Homo sapiens)) | Potency [11]

COc1ccc2c(C(=O)c3ccc(Cl)cc3)c(C)n(CC(=O)O)c2c1
inactive: Potency [1] | Potency [2] | Potency [3] | Potency [4] | Potency [5] | Potency [12] | Potency [7] | Potency [8] | Potency [9] | Potency [10] | Potency (Aromatase (Homo sapiens)) | Potency [11]

ClCOCCl
active: Potency [14] 61.4 µM
inactive: Potency [1] | Potency [2] | Potency [3] | Potency [4] | Potency [5] | Potency [6] | Potency [7] | Potency [8] | Potency [9] | Potency [13] | Potency [15] | Potency [10] | Potency (Aromatase (Homo sapiens)) | Potency [11]

CC(C)C(C)(N)C#N (stereo not given)
inactive: Potency [1] | Potency [2] | Potency [3] | Potency [4] | Potency [5] | Potency [6] | Potency [7] | Potency [8] | Potency [10] | Potency (Aromatase (Homo sapiens)) | Potency [11]

O=C(O)c1c(Cl)ccc2cc(Cl)cnc12
inactive: Potency [1] | Potency [2] | Potency [3] | Potency [4] | Potency [5] | Potency [6] | Potency [7] | Potency [8] | Potency [16] | Potency [9] | Potency [13] | activation [14] 3.83% | Potency [15] | Potency [10] | Potency (Aromatase (Homo sapiens)) | Potency [11]

O=C(O)C(Cl)Br (stereo not given)
inactive: Potency [1] | Potency [2] | Potency [3] | Potency [4] | Potency [5] | Potency [12] | Potency [6] | Potency [7] | Potency [8] | Potency [9] | Potency [10] | Potency (Aromatase (Homo sapiens)) | Potency [11]

O=C(Cl)C(Cl)Cl
inactive: Potency [1] | Potency [2] | Potency [3] | Potency [4] | Potency [5] | Potency [12] | Potency [7] | Potency [8] | Potency [16] | Potency [9] | Potency [13] | activation [14] 0.358% | Potency [15] | Potency [10] | Potency (Aromatase (Homo sapiens)) | Potency [11]

O=[N+]([O-])c1cccc(CCl)c1
inactive: Potency [1] | Potency [2] | Potency [3] | Potency [4] | Potency [5] | Potency [12] | Potency [6] | Potency [7] | Potency [8] | Potency [9] | Potency [10]

CCCC(C)(COC(N)=O)COC(N)=O
inactive: Potency [1] | Potency [2] | Potency [3] | Potency [4] | Potency [5] | Potency [12] | Potency [6] | Potency [7] | Potency [8] | Potency [9] | Potency [10] | Potency (Aromatase (Homo sapiens)) | Potency [11]

CC(C)(C)C(=O)C(Cl)Cl
inactive: Potency [1] | Potency [2] | Potency [3] | Potency [4] | Potency [5] | Potency [12] | Potency [6] | Potency [7] | Potency [8] | Potency [9] | Potency [10]

ClC(Cl)(Cl)Cl
inactive: Potency [1] | Potency [2] | Potency [3] | Potency [4] | Potency [5] | Potency [6] | Potency [7] | Potency [8] | Potency [9] | Potency [13] | activation [14] 2.38% and 2.1% | Potency [15] | Potency [10] | Potency (Aromatase (Homo sapiens)) | Potency [11]

C=CC(=O)OCCN(C)C
inactive: Potency [1] | Potency [2] | Potency [3] | Potency [4] | Potency [5] | Potency [12] | Potency [6] | Potency [7] | Potency [8] | Potency [9] | Potency [10] | Potency (Aromatase (Homo sapiens)) | Potency [11]

CCNP(=S)(OC)O/C(C)=C/C(=O)OC(C)C (stereo not given)
active: Potency [2] 61.1 µM | Potency [3] 34.4 µM | Potency [4] 54.5 µM
inactive: Potency [1] | Potency [5] | Potency [7] | Potency [8] | Potency [16] | Potency [9] | Potency [13] | activation [14] 10.8% | Potency [15] | Potency [10] | Potency (Aromatase (Homo sapiens)) | Potency [11]

CC(C)(C)NC[C@H](O)c1ccc(O)cc1Cl
inactive: Potency [1] | Potency [2] | Potency [3] | Potency [4] | Potency [5] | Potency [6] | Potency [7] | Potency [8] | Potency [9] | Potency [10] | Potency (Aromatase (Homo sapiens)) | Potency [11]
